HEK293 tox: cytotoxic in the GLP-1 receptor inverse agonist counter-screen | 410,000 compounds, 0.13% hits | HEK293 cAMP-luciferase reporter cells, luminescence, 24 h | Potency, µM (doses to about 38.3 µM), for inactives: at the top dose activity change, negative = inhibition, usual class: inhibitors | AID 624418;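 further: loss of luciferase light is scored as toxicity; on the % scale 0 is the no-effect control and ±100 the full control effect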
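Here, cytotoxicity is scored as loss of luminescence. The MLSMR collection was tested on cells seeded in medium containing 10% Nu serum, with a 24 hr compound exposure preceded by 12 hours of culture.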
rTrxR1 inhibitor: inhibitors of rat thioredoxin reductase 1; Potency, µM (series often up to 114 µM), without a hit: top-dose activity change, negative = inhibition, actives largely listed as inhibitors; 390,000 compounds, 1% hits; AID 588453; recombinant rTrxR1, NADPH fluorescence consumption, selenite substrate; further: on the % scale 0 is the no-effect control and ±100 the full control effect; nearly all actives have a fitted effect of over 65% in size
Target sequence (O89049 whole entry, looked up): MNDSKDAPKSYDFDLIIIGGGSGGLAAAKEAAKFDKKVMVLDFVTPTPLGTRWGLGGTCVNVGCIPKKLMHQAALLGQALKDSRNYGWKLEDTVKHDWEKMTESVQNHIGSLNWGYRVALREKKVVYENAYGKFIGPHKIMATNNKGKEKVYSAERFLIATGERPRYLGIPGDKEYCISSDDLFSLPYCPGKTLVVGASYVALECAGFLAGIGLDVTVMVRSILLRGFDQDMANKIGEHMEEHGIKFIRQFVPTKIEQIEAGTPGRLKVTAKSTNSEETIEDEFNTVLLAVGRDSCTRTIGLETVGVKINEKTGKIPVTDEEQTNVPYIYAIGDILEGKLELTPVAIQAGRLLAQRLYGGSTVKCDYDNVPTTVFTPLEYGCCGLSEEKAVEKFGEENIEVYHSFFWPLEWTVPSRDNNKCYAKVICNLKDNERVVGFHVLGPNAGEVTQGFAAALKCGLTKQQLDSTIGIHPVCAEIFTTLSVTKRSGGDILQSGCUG
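Rat TrxR1 (90 nM in the dispensed reagent) was pre-reduced with 400 uM NADPH for 5 min at room temperature, then incubated with compound for 15 min. After 400 uM selenite was added, NADPH fluorescence (Ex 340/Em 450 nm) was followed for 8 min.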
TrxR1 substrate: rat thioredoxin reductase 1 substrate activity. AID 588456. 390,000 compounds, 0.01% hits. purified TrxR1 substrate turnover, NADPH consumption readout. Potency, µM (series often up to 114 µM), inactives show at the highest dose activity change, negative = substrate turnover. O89049; further: on the % scale 0 is the no-effect control and ±100 the full control effect; nearly all actives have a fitted effect of over 50% in size
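Rat TrxR1, dispensed at 90 nM, was prereduced with 400 uM NADPH (final) for 5 min at ~22 deg C, then incubated with compound 15 min before 400 uM selenite. A first-read NADPH fluorescence drop versus no-compound background flagged substrates.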
GLP1R inv ag: inverse agonists of human GLP-1 receptor | Potency, µM (series often up to 38.3 µM), for inactives: at the top dose activity change, negative = inhibition, hits mostly inhibitors | P43220 | 410,000 compounds, 1.6% hits | HEK293 GLP-1R CRE-luciferase, luminescence, 24 h; GLP-1R form is constitutively active; further: on the % scale 0 is the no-effect control and ±100 the full control effect; nearly all actives have a fitted effect of over 55% in size
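Seeding at 200 cells/uL, 12 h culture, 24 hr compound treatment, then luciferase reagent and a luminescence read; cells are HEK293 stably expressing a constitutively active GLP-1R plus cAMP-responsive luciferase.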
GLP-1R agonist: GLP-1 receptor (human) agonism; P43220; HEK293 GLP-1R CRE-luciferase, luminescence, 4-6 h; cells express a hypersensitive GLP-1R form; Potency, µM (doses to about 45.6 µM), inactives show at the top dose activation, most hits filed as activators; 380,000 compounds, 0.007% hits; AID 624172; further: % of control where 0% means no effect
mIDH1 inhibitor: human IDH1 R132H inhibition. O75874. IDH1-R132H enzyme, NADPH consumption, diaphorase/resazurin fluorescence. Potency, µM (top dose mostly 76.6 µM), for the others: at the top dose activity change, negative = inhibition, most hits filed as inhibitors. 390,000 compounds, 0.093% hits. AID 602179; further: on the % scale 0 is the no-effect control and ±100 the full control effect; nearly all actives have a fitted effect of over 65% in size
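IDH1-R132H (0.5 ug/mL) preincubated 30 min with compound, then NADPH (0.016 mM) and alpha-KG (2 mM) added; 80 min at RT, pH 7.5. Remaining NADPH coupled via diaphorase/resazurin to fluorescence (540/590 nm); concentration-response curves normalized to no-enzyme control.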
Active calls of the source: *; [ ] = dose if it differs, or a comment. Most compounds without a hit are left out; they make up all but 2.7% or so of the library. The call rests on the fitted dose curve; in most records, active means well fitted curve in the direction sought with a large enough effect; inconclusive means small, poorly fitted or top-dose-only effect, or another doubt; inactive means no such curve, though single readings can be large; an effect the other way counts as inactive or inconclusive. Potency means the concentration at half of the fitted maximal effect.

Screening CCN(CC1COc2ccccc2O1)C(=S)NCCCN(C)C (stereo unspecified) returned HEK293 tox -10%, rTrxR1 inhibitor 30%, TrxR1 substrate 6%, GLP1R inv ag 7.1µM*, GLP-1R agonist -6% and mIDH1 inhibitor 0%.
For CC(=O)O[C@@H]1C(=O)O[C@H]2[C@@H]1OC(=O)[C@@H]2OC(C)=O the results were GLP-1R agonist -1%.
O=C1C2CC=CCC2C(=O)N1Nc1ccccc1 (stereo unspecified) was read as HEK293 tox -29%, rTrxR1 inhibitor 5%[57.1 µM], TrxR1 substrate 0%[57.1 µM], GLP1R inv ag inconclusive, GLP-1R agonist 1% and mIDH1 inhibitor 9%.
Screening Cc1ccc(N2C(=O)N(CC(=O)Nc3cc(Cl)ccc3C)C(=O)C2C)cc1 (stereo unspecified) returned HEK293 tox 8%, rTrxR1 inhibitor 14%, TrxR1 substrate -3%, GLP1R inv ag 10µM*, GLP-1R agonist -3% and mIDH1 inhibitor 3%.
COC(=O)c1ccc(C2Nc3ccc(/C(C)=N/NC(=O)C(OC)c4ccccc4)cc3C3C=CCC32)cc1 (stereo unspecified) was read as HEK293 tox -4%, rTrxR1 inhibitor 22µM*, TrxR1 substrate 0%, GLP1R inv ag 6%, GLP-1R agonist 3% and mIDH1 inhibitor 1%.
Screening O=C(Nc1ccc2nc(SCC(=O)N3CCOCC3)sc2c1)c1cccc(Br)c1 returned HEK293 tox -28%, rTrxR1 inhibitor 32%, TrxR1 substrate 8%, GLP1R inv ag inconclusive and mIDH1 inhibitor 3%.
For Cc1cc(OCC(=O)Nc2ccccc2N2CCCC2)ccc1C(C)C the results were HEK293 tox 18%, rTrxR1 inhibitor -6%, TrxR1 substrate -1%, GLP1R inv ag 11µM*, GLP-1R agonist 25% and mIDH1 inhibitor 4%.
`O=C(Cc1ccc(S(=O)(=O)N2CCOCC2)s1)Nc1ccccc1N1CCCC1` gave HEK293 tox 18%, rTrxR1 inhibitor 11µM*, TrxR1 substrate -2%, GLP1R inv ag 13%, GLP-1R agonist -7% and mIDH1 inhibitor 0%.
Screening O=C(/C=C/c1ccccc1Cl)Nc1cccc(S(=O)(=O)NC2=NCCCCC2)c1 returned HEK293 tox -5%, rTrxR1 inhibitor 26%[57.1 µM], TrxR1 substrate 12%[57.1 µM], GLP1R inv ag 10µM*, GLP-1R agonist 9% and mIDH1 inhibitor 9%.
`CCN(CC)c1ccc(C(=O)N2CCc3c([nH]c4ccccc34)C2c2ccc(F)cc2)cc1` (stereo unspecified) gave HEK293 tox 4%, rTrxR1 inhibitor 22%[57.1 µM], TrxR1 substrate 1%[57.1 µM], GLP1R inv ag 1% and mIDH1 inhibitor -10%.
For CCOc1ccc(N(CC(=O)NC2CC3CCC2C3)S(=O)(=O)c2ccc(C)cc2)cc1 (stereo unspecified) the results were HEK293 tox 1%, rTrxR1 inhibitor 24%, TrxR1 substrate -4%, GLP1R inv ag 7.9µM*, GLP-1R agonist -3% and mIDH1 inhibitor 2%.
`CCN1CCOC(=O)C1CC(=O)Nc1cc(Cl)ccc1OC` (stereo unspecified) gave HEK293 tox -7%, rTrxR1 inhibitor 11µM*, TrxR1 substrate 7%, GLP1R inv ag -6%, GLP-1R agonist 1% and mIDH1 inhibitor -8%.
For CCOC(=O)c1nn(-c2ccccc2)c(-c2ccccc2)c1C(=O)c1ccccc1 the results were HEK293 tox -20%, rTrxR1 inhibitor 17%[57.1 µM], TrxR1 substrate -3%[57.1 µM], GLP1R inv ag 2.8µM*, GLP-1R agonist -1% and mIDH1 inhibitor 4%.
For Cn1c(C(=O)NCc2cccc(F)c2)cc2cc(S(=O)(=O)N3CCCCC3)ccc21 the results were HEK293 tox -6%, rTrxR1 inhibitor 19%[57.1 µM], TrxR1 substrate 5%[57.1 µM], GLP1R inv ag inconclusive and mIDH1 inhibitor 7%.
Screening CC(C)(C)NC(=O)CON=C1c2ccccc2-c2ccccc21 returned HEK293 tox -2%, rTrxR1 inhibitor -14%, TrxR1 substrate -7%, GLP1R inv ag inconclusive, GLP-1R agonist 12% and mIDH1 inhibitor 5%.
`CC(=O)CC1OC(=O)C(Br)=C1NCc1ccccc1` (stereo unspecified) gave HEK293 tox inconclusive, rTrxR1 inhibitor 14µM*, TrxR1 substrate 3%, GLP1R inv ag -1%, GLP-1R agonist -13% and mIDH1 inhibitor 0%.
Screening N/C(=N\OC(=O)COc1ccc(Br)cc1Cl)c1ccccn1 returned HEK293 tox 65%, rTrxR1 inhibitor -17%, TrxR1 substrate -13%, GLP1R inv ag 10µM*, GLP-1R agonist -6% and mIDH1 inhibitor 4%.
COc1cccc(NCc2cc(=O)oc3cc(C)c(C(C)C)cc23)c1 was read as HEK293 tox -18%, rTrxR1 inhibitor 14%, TrxR1 substrate 4%, GLP1R inv ag 11µM*, GLP-1R agonist 17% and mIDH1 inhibitor 6%.
Screening O=c1c(C(c2ccc(O)cc2)c2c(O)nc3n(c2=O)CCCS3)c(O)nc2n1CCCS2 returned HEK293 tox -4%, rTrxR1 inhibitor 3.5µM*, TrxR1 substrate 12%, GLP1R inv ag 1%, GLP-1R agonist -2% and mIDH1 inhibitor 4%.
O=C(c1cc([N+](=O)[O-])ccc1N1CCCCC1)N1CCc2ccccc21 was read as HEK293 tox inconclusive, rTrxR1 inhibitor 4%, TrxR1 substrate -8%, GLP1R inv ag 2µM*, GLP-1R agonist 7% and mIDH1 inhibitor -2%.
Screening Nc1c(C(=O)Nc2ccccc2)sc2nc(-c3ccco3)ccc12 returned HEK293 tox 192%, rTrxR1 inhibitor 4µM*, TrxR1 substrate 15%, GLP1R inv ag -30%, GLP-1R agonist -5% and mIDH1 inhibitor 12%.
Screening OCC1O[C@@H](O[C@@H]2C(CO)OC(O)C(O)C2O)C(O)C(O)C1O (stereo partly specified) returned GLP-1R agonist 0%.
Screening Cc1ccc(CCNC(=O)c2sc3nc4n(c(=O)c3c2C)CCCC4)cc1 returned HEK293 tox 1%, rTrxR1 inhibitor 14%, TrxR1 substrate 15%[11.4 µM], GLP1R inv ag -13% and mIDH1 inhibitor 15%.
`CCOc1ccccc1OCCCn1c(-c2ccc(Cl)cc2)nc2ccccc2c1=O` gave HEK293 tox -2%, rTrxR1 inhibitor 9%, TrxR1 substrate 0%, GLP1R inv ag 15% and mIDH1 inhibitor -8%.
O=C1CC(c2nnc(Cc3cccc(Cl)c3)o2)CN1c1ccccc1 (stereo unspecified) was read as HEK293 tox 10%, rTrxR1 inhibitor 8%, TrxR1 substrate -2%, GLP1R inv ag -3% and mIDH1 inhibitor 0%.
COc1ccccc1CNc1nc2c(S(=O)(=O)c3ccccc3)nnn2c2ccc(Cl)cc12 was read as HEK293 tox 3%, rTrxR1 inhibitor 40%, TrxR1 substrate 71%, GLP1R inv ag 1% and mIDH1 inhibitor -8%.

Screening data deposited in PubChem by National Center for Advancing Translational Sciences (NCATS).
